Measurements: the supplement of paper PMC11732987, “Enantioselective OTUD7B fragment discovery through chemoproteomics screening and high-throughput optimisation” (Communications Chemistry, 2025)

compound: ClCC(=O)N1CCC(CC#N)C1; assay: log2 ratio of Biotin-Ahx-Ub-VS probe labelling (compound/DMSO); higher = less target engagement, active = hit call of the paper (q ≤ 0.05, log2 ratio ≤ -1); details: compound concentration: 50uM; treatment time: 3 h
Experimental: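 Round 2 competitive ABPP in HEK293T lysate. Purified HTC-D2B compounds were tested at 50 and 200 µM for 3 h, followed by Biotin-Ahx-Ub-VS enrichment and diaPASEF LC-MS/MS. Values are the average log2 ratio (compound/DMSO) from an unpaired t-test (n=3 treated, n=26 DMSO).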

Sequence of UniProt Q70CQ2 (Q70CQ2 whole entry): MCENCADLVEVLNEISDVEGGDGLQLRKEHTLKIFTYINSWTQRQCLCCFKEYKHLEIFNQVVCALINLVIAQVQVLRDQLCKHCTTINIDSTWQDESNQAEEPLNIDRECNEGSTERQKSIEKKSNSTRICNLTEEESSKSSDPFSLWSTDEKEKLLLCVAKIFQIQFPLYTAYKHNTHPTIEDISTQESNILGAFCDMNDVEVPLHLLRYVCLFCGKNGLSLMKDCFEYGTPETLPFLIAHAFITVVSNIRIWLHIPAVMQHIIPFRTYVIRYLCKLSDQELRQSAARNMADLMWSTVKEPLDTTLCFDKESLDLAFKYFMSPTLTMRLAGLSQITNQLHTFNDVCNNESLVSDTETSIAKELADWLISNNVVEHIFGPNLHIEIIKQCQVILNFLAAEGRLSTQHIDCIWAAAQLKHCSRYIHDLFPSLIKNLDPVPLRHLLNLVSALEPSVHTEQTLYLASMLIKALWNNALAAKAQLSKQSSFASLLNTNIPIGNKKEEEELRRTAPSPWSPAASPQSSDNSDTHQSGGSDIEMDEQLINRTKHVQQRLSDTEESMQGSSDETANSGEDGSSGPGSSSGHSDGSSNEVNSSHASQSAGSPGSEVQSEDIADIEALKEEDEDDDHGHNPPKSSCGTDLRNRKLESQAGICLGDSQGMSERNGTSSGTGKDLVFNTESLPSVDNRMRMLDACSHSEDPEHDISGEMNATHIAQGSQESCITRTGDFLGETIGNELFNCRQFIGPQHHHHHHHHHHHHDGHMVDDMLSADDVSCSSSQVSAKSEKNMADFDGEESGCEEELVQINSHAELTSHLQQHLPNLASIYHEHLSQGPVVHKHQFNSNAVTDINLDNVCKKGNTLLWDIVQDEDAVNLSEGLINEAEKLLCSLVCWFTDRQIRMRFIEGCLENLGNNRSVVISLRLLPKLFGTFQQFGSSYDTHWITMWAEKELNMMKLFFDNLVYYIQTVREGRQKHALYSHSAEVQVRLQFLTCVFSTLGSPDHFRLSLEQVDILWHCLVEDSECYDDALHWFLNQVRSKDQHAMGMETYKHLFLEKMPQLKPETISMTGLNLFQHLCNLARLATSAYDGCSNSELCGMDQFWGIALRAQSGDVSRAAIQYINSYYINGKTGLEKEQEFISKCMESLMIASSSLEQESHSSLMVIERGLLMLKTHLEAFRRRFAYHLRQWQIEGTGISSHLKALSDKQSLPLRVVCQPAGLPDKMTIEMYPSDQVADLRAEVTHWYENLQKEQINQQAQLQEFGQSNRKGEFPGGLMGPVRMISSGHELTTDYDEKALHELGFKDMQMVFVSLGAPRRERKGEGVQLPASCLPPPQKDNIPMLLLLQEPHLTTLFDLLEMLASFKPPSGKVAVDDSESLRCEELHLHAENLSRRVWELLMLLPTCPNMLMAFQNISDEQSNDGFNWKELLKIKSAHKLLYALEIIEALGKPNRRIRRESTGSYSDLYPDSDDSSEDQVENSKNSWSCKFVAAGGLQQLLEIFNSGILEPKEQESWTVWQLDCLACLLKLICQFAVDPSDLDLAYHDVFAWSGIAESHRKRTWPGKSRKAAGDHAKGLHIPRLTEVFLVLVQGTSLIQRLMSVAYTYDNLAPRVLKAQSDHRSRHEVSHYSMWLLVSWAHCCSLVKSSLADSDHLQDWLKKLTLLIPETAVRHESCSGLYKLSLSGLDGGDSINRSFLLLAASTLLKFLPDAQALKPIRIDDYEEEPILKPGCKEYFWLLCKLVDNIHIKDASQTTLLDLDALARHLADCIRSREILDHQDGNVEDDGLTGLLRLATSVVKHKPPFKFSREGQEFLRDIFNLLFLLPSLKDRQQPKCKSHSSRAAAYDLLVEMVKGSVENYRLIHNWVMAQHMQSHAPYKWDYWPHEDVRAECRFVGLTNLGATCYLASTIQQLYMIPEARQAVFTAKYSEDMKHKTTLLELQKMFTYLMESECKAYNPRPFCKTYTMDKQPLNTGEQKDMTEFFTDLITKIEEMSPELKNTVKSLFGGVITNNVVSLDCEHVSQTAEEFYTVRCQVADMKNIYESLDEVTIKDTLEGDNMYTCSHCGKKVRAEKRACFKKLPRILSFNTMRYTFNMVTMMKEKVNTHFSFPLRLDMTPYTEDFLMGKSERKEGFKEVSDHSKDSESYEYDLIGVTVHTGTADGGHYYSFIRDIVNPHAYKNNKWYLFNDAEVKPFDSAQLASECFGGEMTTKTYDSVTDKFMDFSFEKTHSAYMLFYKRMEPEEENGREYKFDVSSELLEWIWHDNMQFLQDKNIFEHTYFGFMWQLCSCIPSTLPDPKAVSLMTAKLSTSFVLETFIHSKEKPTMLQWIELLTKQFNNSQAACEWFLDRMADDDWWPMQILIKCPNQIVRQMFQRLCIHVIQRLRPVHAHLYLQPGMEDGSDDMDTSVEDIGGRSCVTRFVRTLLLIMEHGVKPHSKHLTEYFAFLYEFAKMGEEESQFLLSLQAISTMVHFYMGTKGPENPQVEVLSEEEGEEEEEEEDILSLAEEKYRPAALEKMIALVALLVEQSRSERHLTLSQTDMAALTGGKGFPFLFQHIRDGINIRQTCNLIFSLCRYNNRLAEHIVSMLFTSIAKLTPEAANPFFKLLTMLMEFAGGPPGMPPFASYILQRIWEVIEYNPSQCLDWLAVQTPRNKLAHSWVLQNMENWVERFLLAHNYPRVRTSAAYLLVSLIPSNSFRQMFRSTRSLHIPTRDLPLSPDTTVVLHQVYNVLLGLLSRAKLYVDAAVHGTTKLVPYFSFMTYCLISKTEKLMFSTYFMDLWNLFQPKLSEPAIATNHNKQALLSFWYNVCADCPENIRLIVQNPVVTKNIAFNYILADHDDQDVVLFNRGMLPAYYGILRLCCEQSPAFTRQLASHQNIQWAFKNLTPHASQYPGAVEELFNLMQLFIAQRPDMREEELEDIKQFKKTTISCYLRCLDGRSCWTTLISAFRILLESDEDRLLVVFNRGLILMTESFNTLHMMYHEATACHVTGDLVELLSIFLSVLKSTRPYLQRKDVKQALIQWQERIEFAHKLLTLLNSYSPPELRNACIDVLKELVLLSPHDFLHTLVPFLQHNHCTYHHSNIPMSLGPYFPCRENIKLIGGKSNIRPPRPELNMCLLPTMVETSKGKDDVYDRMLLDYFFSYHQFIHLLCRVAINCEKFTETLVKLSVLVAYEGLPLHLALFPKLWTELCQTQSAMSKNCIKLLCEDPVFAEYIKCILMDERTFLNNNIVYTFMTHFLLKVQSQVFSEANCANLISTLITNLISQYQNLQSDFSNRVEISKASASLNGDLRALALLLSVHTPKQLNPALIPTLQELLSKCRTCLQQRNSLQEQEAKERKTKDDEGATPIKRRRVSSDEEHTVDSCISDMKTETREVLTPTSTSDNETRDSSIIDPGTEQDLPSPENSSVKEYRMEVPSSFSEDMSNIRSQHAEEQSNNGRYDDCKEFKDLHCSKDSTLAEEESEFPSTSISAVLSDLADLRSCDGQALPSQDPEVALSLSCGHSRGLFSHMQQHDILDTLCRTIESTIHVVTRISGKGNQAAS
Sequence of UniProt Q93009 (Q93009 whole entry, looked up): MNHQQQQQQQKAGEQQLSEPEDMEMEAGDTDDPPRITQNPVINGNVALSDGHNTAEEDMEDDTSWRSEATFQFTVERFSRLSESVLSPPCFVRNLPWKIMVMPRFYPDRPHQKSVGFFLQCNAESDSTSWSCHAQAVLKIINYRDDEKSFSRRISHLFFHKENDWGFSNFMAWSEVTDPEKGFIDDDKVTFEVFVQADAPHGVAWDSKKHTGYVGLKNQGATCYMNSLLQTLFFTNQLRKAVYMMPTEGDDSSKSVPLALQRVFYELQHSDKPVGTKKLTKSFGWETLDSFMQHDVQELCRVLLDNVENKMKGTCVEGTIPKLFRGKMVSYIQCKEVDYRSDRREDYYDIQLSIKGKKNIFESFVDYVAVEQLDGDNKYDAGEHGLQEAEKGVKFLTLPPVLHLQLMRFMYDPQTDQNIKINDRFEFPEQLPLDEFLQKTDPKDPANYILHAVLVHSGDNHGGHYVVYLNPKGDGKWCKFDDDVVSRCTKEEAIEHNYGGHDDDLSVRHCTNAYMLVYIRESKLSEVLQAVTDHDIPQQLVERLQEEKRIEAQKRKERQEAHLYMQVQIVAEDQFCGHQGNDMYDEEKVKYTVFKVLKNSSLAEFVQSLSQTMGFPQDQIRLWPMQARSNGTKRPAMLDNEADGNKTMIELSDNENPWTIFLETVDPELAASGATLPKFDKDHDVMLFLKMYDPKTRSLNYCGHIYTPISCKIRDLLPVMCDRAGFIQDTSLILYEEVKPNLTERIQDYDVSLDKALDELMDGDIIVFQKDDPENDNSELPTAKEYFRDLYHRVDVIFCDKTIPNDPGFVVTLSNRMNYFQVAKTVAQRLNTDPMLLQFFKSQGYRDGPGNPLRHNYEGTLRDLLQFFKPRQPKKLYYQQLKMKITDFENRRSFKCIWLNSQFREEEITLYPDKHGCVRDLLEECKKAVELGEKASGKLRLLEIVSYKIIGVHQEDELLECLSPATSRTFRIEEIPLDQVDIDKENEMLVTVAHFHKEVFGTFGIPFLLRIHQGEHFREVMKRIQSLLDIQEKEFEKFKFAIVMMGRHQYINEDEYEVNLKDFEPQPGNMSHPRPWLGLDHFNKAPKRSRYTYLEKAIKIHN
Sequence of UniProt P51665 (P51665 whole entry): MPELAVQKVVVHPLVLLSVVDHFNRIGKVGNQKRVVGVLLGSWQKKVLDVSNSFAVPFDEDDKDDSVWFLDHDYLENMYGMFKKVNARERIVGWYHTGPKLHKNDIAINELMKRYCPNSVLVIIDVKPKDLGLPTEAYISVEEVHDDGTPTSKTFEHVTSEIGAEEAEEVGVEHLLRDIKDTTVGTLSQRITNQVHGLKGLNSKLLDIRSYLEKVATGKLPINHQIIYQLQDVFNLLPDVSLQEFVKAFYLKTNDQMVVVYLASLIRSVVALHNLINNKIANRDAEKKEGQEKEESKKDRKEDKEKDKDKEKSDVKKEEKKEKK

Target	log2 ratio of Biotin-Ahx-Ub-VS probe labelling
USP54 (UniProt Q70EL1)	-0.068 (inactive)
UniProt P51784	-0.0555 (inactive)
VCPIP1 (UniProt Q96JH7)	-0.405 (inactive)
PSMD7 (UniProt P51665)	0.408 (inactive)
PRPF8 (UniProt Q6P2Q9)	0.045 (inactive)
USP14 (UniProt P54578)	-0.25 (inactive)
USP4 (UniProt Q13107)	-0.106 (inactive)
USP7 (UniProt Q93009)	-0.141 (inactive)
OTUB1 (UniProt Q96FW1)	-0.024 (inactive)
USP38 (UniProt Q8NB14)	0.00826 (inactive)
YOD1 (UniProt Q5VVQ6)	-0.225 (inactive)
UniProt Q5T2D3	-0.206 (inactive)
USP22 (UniProt Q9UPT9)	-0.132 (inactive)
USP12 (UniProt O75317)	-0.0667 (inactive)
ATXN3 (UniProt P54252)	-0.387 (inactive)
USP46 (UniProt P62068)	-0.14 (inactive)
UCHL5 (UniProt Q9Y5K5)	-0.227 (inactive)
USP34 (UniProt Q70CQ2)	0.721 (inactive)
EIF3F (UniProt O00303)	-0.172 (inactive)
USP10 (UniProt Q14694)	-0.155 (inactive)

same assay, conditions: compound concentration: 200uM; treatment time: 3 h

Target	log2 ratio of Biotin-Ahx-Ub-VS probe labelling
USP54 (UniProt Q70EL1)	-0.954 (inactive)
UniProt P51784	-0.0925 (inactive)
VCPIP1 (UniProt Q96JH7)	-0.311 (inactive)
PSMD7 (UniProt P51665)	0.631 (inactive)
PRPF8 (UniProt Q6P2Q9)	-0.00376 (inactive)
USP14 (UniProt P54578)	0.0716 (inactive)
USP4 (UniProt Q13107)	0.254 (inactive)
USP7 (UniProt Q93009)	-0.201 (inactive)
OTUB1 (UniProt Q96FW1)	-0.102 (inactive)
USP38 (UniProt Q8NB14)	-0.302 (inactive)
YOD1 (UniProt Q5VVQ6)	0.00802 (inactive)
UniProt Q5T2D3	-0.203 (inactive)
USP22 (UniProt Q9UPT9)	-0.153 (inactive)
USP12 (UniProt O75317)	-0.647 (inactive)
ATXN3 (UniProt P54252)	-0.524 (inactive)
USP46 (UniProt P62068)	-0.548 (inactive)
UCHL5 (UniProt Q9Y5K5)	-0.17 (inactive)
USP34 (UniProt Q70CQ2)	-0.382 (inactive)
EIF3F (UniProt O00303)	0.14 (inactive)
USP10 (UniProt Q14694)	-0.0316 (inactive)
